Test [1] in a line: NCI Yeast Anticancer Drug Screen. Data for the rad50 strain (AID 155).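 Note: 0% = growth of vehicle-only cultures of the same strain.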 The following applies: S. cerevisiae rad50 strain growth inhibition, hits give high values. Summed up: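 Compounds were tested on a yeast strain with an engineered DNA damage repair alteration; the reported value is growth inhibition normalised to vehicle treatment.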
Test [2] can be described thus: NCI Yeast Anticancer Drug Screen. Data for the mec2-1 strain (AID 157). The following applies: S. cerevisiae mec2-1 strain, hits give high values. Summed up:
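Mutant yeast (mec2-1) grown with compound; growth inhibition relative to vehicle control reported.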

Test [3] can be described thus: NCI Yeast Anticancer Drug Screen. Data for the sgs1 mgt1 strain (AID 161).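 Note: 0% = growth of cultures given vehicle only.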 The following applies: S. cerevisiae sgs1 mgt1 strain, hits give high values. In a few lines: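 Yeast cells carrying a defined DNA-repair defect were exposed to test compounds. Growth inhibition was measured relative to vehicle-treated controls.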
A short description of test [4]: NCI Yeast Anticancer Drug Screen. Data for the cln2 rad14 strain (AID 165).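 Note: 0% = growth equal to vehicle treated cultures.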 The following applies: S. cerevisiae cln2 rad14 strain, hits give high values. In a few lines: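 Readout is yeast growth inhibition versus vehicle-treated controls, using a strain with cln2 and rad14 alterations exposed to compound.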
Test [5] is described as follows: NCI Yeast Anticancer Drug Screen. Data for the bub3 strain (AID 167). The following applies: S. cerevisiae bub3 mutant strain, hits give high values. In a few lines: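 Growth of a checkpoint-deficient yeast mutant is measured after compound exposure. Values represent inhibition relative to vehicle.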
A short description of test [6]: NCI Yeast Anticancer Drug Screen. Data for the mlh1 rad18 strain (AID 175). The following applies: S. cerevisiae mlh1 rad18 strain growth inhibition, hits give high values. In a few lines:
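Genetically defined yeast (DNA repair-deficient) exposed to compounds; growth inhibition determined relative to vehicle.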

Setting [7] is: at 5.0 µM (retest, dose inferred, filed as 0.5).
The mark [8] stands for this setting: at 50.0 µM (retest, dose inferred, filed as 5.0).

These results are taken from PubChem BioAssay (NCI).

About 79,000 compounds went through this panel and 15% of them were active in at least one assay; those are over-represented in the sample as a whole. Unmarked numbers belong to inactive results. Activity calls are given as the source filed them. Cut-off read from the data, not from the text of the source: active = growth inhibition above about 70%; inactive = the rest.

Regarding `CC(=O)c1c2c(cc3c1CC1(C3)Cc3cc4c(c(C(=O)O)c3C1)CCCC4)CCCC2` (stereo not drawn) (tested in a mixture with another compound), the growth inhibition in test [1] (setting [7]) was 90% (active); in test [1] (setting [8]) it was 99% (active); in test [1] (at 50.0 µM), 77.7% (active); in test [2] (setting [7]) it was 84% (active); in test [2] (setting [8]), 99% (active); in test [2] (at 50.0 µM), 97% (active). For the same molecule, the growth inhibition was 94% (active) in test [3] (setting [7]); 99% (active) in test [3] (setting [8]); 97.8% (active) in test [3] (at 50.0 µM); 94% (active) in test [4] (setting [7]); 99% (active) in test [4] (setting [8]); 97.9% (active) in test [4] (at 50.0 µM). Moreover, the growth inhibition was 82% (active) in test [5] (setting [7]); 99% (active) in test [5] (setting [8]); 96% (active) in test [5] (at 50.0 µM); 96% (active) in test [6] (setting [7]); 99% (active) in test [6] (setting [8]); 98% (active) in test [6] (at 50.0 µM).
`O=C(c1ccccc1)C(Br)CCCC(Br)C(=O)c1ccccc1` (stereo not drawn): the growth inhibition is 30% in test [1] (setting [7]); 64% in test [1] (setting [8]); 97% (active) in test [1] (at 50.0 µM); 16% in test [2] (setting [7]); 51% in test [2] (setting [8]); 96.3% (active) in test [2] (at 50.0 µM). The growth inhibition is 19% in test [3] (setting [7]); 81% (active) in test [3] (setting [8]); 96% (active) in test [3] (at 50.0 µM); 15% in test [4] (setting [7]); 32% in test [4] (setting [8]); 67.2% in test [4] (at 50.0 µM). The growth inhibition in test [5] (setting [7]) is 23%; in test [5] (setting [8]), 73% (active); in test [5] (at 50.0 µM), 97.3% (active); in test [6] (setting [7]), 24%; in test [6] (setting [8]), 60%; in test [6] (at 50.0 µM) it was 95.5% (active).
Consider `CC(C)(CC(=O)NNc1ccccc1)C(=O)O`, for which the growth inhibition was 7% in test [1] (setting [7]); 72% (active) in test [1] (setting [8]); 57.6% in test [1] (at 50.0 µM); 4% in test [2] (setting [7]); 61% in test [2] (setting [8]); 20.2% in test [2] (at 50.0 µM). The growth inhibition in test [3] (setting [7]) is 14%; in test [3] (setting [8]), 60%; in test [3] (at 50.0 µM), 72% (active); in test [4] (setting [7]), 19%; in test [4] (setting [8]) it was 82% (active); in test [4] (at 50.0 µM) it was 79.2% (active). The growth inhibition is 22% in test [5] (setting [7]); 94% (active) in test [5] (setting [8]); 89.5% (active) in test [5] (at 50.0 µM); 32% in test [6] (setting [7]); 95% (active) in test [6] (setting [8]); 85.8% (active) in test [6] (at 50.0 µM).
For the molecule `O=S(=O)(O)CNc1cc(Cl)cc(Cl)c1`, the growth inhibition is 34% in test [1] (setting [7]); 78% (active) in test [1] (setting [8]); 13.9% in test [1] (at 50.0 µM); 9% in test [2] (setting [7]); 28% in test [2] (setting [8]); -5% in test [2] (at 50.0 µM). Moreover, the growth inhibition in test [3] (setting [7]) is 1%; in test [3] (setting [8]), 17%; in test [3] (at 50.0 µM) it was 2.3%; in test [4] (setting [7]) it was 4%; in test [4] (setting [8]), 16%; in test [4] (at 50.0 µM), -53.4%. Besides, the growth inhibition is 6% in test [5] (setting [7]); 85% (active) in test [5] (setting [8]); 2.1% in test [5] (at 50.0 µM); 8% in test [6] (setting [7]); 33% in test [6] (setting [8]); 41.8% in test [6] (at 50.0 µM).
For `COC(=O)c1ccccc1CC(Cc1ccc2c(c1)CCC2)C(=O)OC` (stereo not drawn), the growth inhibition in test [1] (setting [7]) was 20%; in test [1] (setting [8]), 27%; in test [1] (at 50.0 µM), 35%; in test [2] (setting [7]) it was 12%; in test [2] (setting [8]), 14%; in test [2] (at 50.0 µM), 16.9%. For the same molecule, the growth inhibition in test [3] (setting [7]) is 10%; in test [3] (setting [8]), 20%; in test [3] (at 50.0 µM), 29.6%; in test [4] (setting [7]), 9%; in test [4] (setting [8]), -2%; in test [4] (at 50.0 µM), 13.7%. Further, the growth inhibition in test [5] (setting [7]) is 16%; in test [5] (setting [8]), 27%; in test [5] (at 50.0 µM) it was 12.3%; in test [6] (setting [7]), 16%; in test [6] (setting [8]) it was 15%; in test [6] (at 50.0 µM), 4.25%.
Take `O=S(=O)(O)C(O)c1ccc2ccc3cccc4ccc1c2c34` (stereo not drawn): the growth inhibition is 12% in test [1] (setting [7]); 95% (active) in test [1] (setting [8]); 94.4% (active) in test [1] (at 50.0 µM); -2% in test [2] (setting [7]); 96% (active) in test [2] (setting [8]); 95.3% (active) in test [2] (at 50.0 µM). The growth inhibition in test [3] (setting [7]) was 4%; in test [3] (setting [8]), 92% (active); in test [3] (at 50.0 µM), 67.8%; in test [4] (setting [7]) it was -4%; in test [4] (setting [8]), 84% (active); in test [4] (at 50.0 µM), 77.5% (active). Also, the growth inhibition in test [5] (setting [7]) is -3%; in test [5] (setting [8]) it was 94% (active); in test [5] (at 50.0 µM), 97.5% (active); in test [6] (setting [7]), 3%; in test [6] (setting [8]) it was 95% (active); in test [6] (at 50.0 µM), 97% (active).
